Compound activity as filed in PubChem.
PLK1 PBD inh: blocks phosphopeptide binding to human PLK1 polo-box domain. Plk1 PBD binding of FITC phosphopeptide, fluorescence polarization. Potency, µM, for the others: max response, negative = inhibition, usual class: inhibitors. 2.8% of 360,000 active. AID 720504; also: potency is read from the fitted curve at half-maximal effect; series mostly up to about 57 µM; % is scaled to controls: 0 for no effect and ±100 for the full control effect; nearly all actives have a fitted effect of over 65% in size
JMJD2A Tudor inh: JMJD2A Tudor domain (human) inhibition; 4.4% of 390,000 active; AlphaScreen JMJD2A-Tudor / H3K4me3 peptide binding; Potency, µM (highest dose often 114 µM), inactives show at the top dose activity change, negative = inhibition, hits mostly inhibitors; O75164; also: potency is read from the fitted curve at half-maximal effect; % is scaled to controls: 0 for no effect and ±100 for the full control effect; nearly all actives have a fitted effect of over 50% in size
BAZ2B block: blocks human BAZ2B; Q9UIF8; AlphaScreen BAZ2B-H3K14Ac peptide displacement; Potency, µM (doses to about 114 µM), for inactives: at the top dose activity change, negative = inhibition, most hits filed as inhibitors; 4.4% of 360,000 active; AID 504333; also: potency is read from the fitted curve at half-maximal effect; % is scaled to controls: 0 for no effect and ±100 for the full control effect; nearly all actives have a fitted effect of over 60% in size
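Inhibition is scored as reduced AlphaScreen emission. The BAZ2B/b-H3(5-23)K14Ac complex (50 nM each) in PBS pH 7.4, 0.01% Tween-20 meets compound (up to 110 uM) for 30 min at RT before bead addition.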
G9a block: inhibitors of human histone lysine methyltransferase G9a | Q96KQ7 | G9a H3K9 monomethylation, AlphaScreen, 2 h | Potency, µM (doses to about 102 µM), inactives show at the top dose activity, negative = inhibition, usual class: inhibitors | 8.8% of 350,000 active | AID 504332; also: potency is read from the fitted curve at half-maximal effect; % is scaled to controls: 0 for no effect and ±100 for the full control effect; nearly all actives have a fitted effect of over 75% in size
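Readings reflect AlphaScreen signal from monomethyl-H3K9 antibody detection. HMT at 20 nM; substrate b-H3K9 500 nM; cofactor SAM 20 uM; 2 h RT reaction; compounds tested as titrations in qHTS with 15 min preincubation.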
HP1b binding inh: HP1-beta chromodomain-methylated histone interaction inhibition; P83916; AlphaScreen HP1-beta / biotin-H3K9me3 peptide binding; Potency, µM (doses to about 114 µM), for inactives: at the highest dose activity change, negative = inhibition, most hits filed as inhibitors; 0.56% of 390,000 active; AID 540317; also: potency is read from the fitted curve at half-maximal effect; nearly all actives have a fitted effect of over 70% in size
Target sequence (P83916 whole entry, looked up): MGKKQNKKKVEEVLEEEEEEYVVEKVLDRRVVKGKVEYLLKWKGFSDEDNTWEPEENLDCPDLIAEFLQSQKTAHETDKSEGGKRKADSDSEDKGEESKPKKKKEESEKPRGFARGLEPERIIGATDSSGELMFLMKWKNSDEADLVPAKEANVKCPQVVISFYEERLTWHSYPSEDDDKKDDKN
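Compound inhibition of the preformed complex between 50 nM HP1-beta and 50 nM biotinylated H3K9me3 peptide was read by AlphaScreen. Buffer was PBS pH 7.4 with 0.01% Tween-20. Incubations ran 30 min at room temperature, with 10 ug/mL donor/acceptor beads.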
PI5P4Ka inh: PI5P4K alpha (human) kinase inhibition; P48426; PI5P4Kalpha enzyme, ADP-Glo luminescence, 60 min; stronger effect = lower value; max response, %; 1.2% of 330,000 active; AID 652105; active = max response of -50% or lower; inconclusive = between -30% and -50%; inactive = -30% or higher; also: value at the top dose of about 77 µM; % is scaled to controls: 0 for no effect and ±100 for the full control effect
Target sequence (P48426 whole entry, looked up): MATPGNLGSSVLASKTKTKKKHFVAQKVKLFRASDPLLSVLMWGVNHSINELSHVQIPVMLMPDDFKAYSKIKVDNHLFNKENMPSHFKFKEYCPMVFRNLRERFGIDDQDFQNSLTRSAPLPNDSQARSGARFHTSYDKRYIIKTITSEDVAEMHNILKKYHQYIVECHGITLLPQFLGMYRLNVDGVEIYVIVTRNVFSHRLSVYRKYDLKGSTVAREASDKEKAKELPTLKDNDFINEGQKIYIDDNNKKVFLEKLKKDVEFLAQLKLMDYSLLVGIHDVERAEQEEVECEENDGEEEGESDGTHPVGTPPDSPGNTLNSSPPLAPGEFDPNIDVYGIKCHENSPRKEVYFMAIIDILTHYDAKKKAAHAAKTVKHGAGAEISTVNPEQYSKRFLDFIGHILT
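Reactions run in 0.038 M HEPES pH 7.4, 0.28 mM EGTA, 0.1% CHAPS and 5% DMSO, with PI5P4Kalpha, substrate, compound and 5 microM ATP final, one hour at room temperature. Readout is ADP-Glo luminescence.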
The depositor's hits bear a star; ? = inconclusive; . = not tested or not shown; [ ] = another dose, or the depositor's remark. Most compounds without a hit are left out; they make up all but 12% or so of the library. Unless noted, calls follow the shape of the dose curve; as a rule, active = well fitted curve in the direction sought with a large enough effect; inconclusive = small, poorly fitted or top-dose-only effect, or another doubt; inactive = no such curve, though single readings can be large; an effect the other way counts as inactive or inconclusive.

SMILES	PLK1 PBD inh	JMJD2A Tudor inh	BAZ2B block	G9a block	HP1b binding inh	PI5P4Ka inh
O=C(CCN1C(=O)C2C3C=CC(C3)C2C1=O)N1CCN(c2ccc([N+](=O)[O-])cc2)CC1 (stereo not drawn)	-9%	-13%	-15%	-37%	30%	-6
CC1CC1C(=O)OCC(=O)Nc1ccccc1Oc1ccccc1 (stereo not drawn)	27µM*	7%	0%	34%	14%	-17
N#CCCn1c(=O)c(-c2cccs2)nc2cnc(OCc3ccccc3)nc21	.	.	.	20%[12.7 µM]	.	.
Cc1cc(Nc2ccc(C(=O)O)cc2)n2nc(C)nc2n1	-7%	1%	10%	-3%[59 µM]	48%	2
CCN1CCN(C(=O)c2ccc3c(c2)c(C)c(C)n3Cc2ccccc2)CC1	-2%	?	?	35µM*	?	2
O=C(Nc1ccc(-c2csc(-c3ccccc3)n2)cc1)c1ccccc1Cl	-5%	-13%	-2%	17%	17%	.
CCN1CCN(c2nc(S(=O)(=O)c3ccc(C)cc3)c(Cl)s2)CC1	-10%	-25%	-30%	-48%	-8%	-8
COc1c(Br)cc(/C=N/n2c(-c3ccccc3)n[nH]c2=S)c(O)c1Br	?	?	-9%	.	-16%	-55*
Oc1ccc(N=Nc2ccc3c(c2)OCCO3)c2ncccc12	1%	?	?	11µM*	-29%	-18
c1ccc(-n2c(-c3ccco3)nnc2-c2ccco2)cc1	-8%	-3%	13%	30%[12.7 µM]	31%	-6
O=S(=O)(c1cccc(C(F)(F)F)c1)N1CCN(c2nc(-c3ccccc3)nc3ccccc23)CC1	.	-10%	.	.	25%	.
Cc1cc(C)nc(-n2nc(C)cc2NC(=O)c2cccc(S(=O)(=O)N3CCCCC3)c2)n1	.	.	-3%	8.9µM*	.	.
O=C(CN(CCc1ccccc1)S(=O)(=O)c1ccc(Br)cc1)NCc1ccc(Cl)cc1	.	14µM*	?	?	8%	.
CN(C1CCCCC1)S(=O)(=O)Cc1ccccc1	?	-10%	2%	32µM*	-1%	.
O=C(COC(=O)/C=C/c1ccccc1[N+](=O)[O-])NC1CCS(=O)(=O)C1 (stereo not drawn)	-9%	-10%	-1%	15%	10%	-5
Cc1ccc(S(=O)(=O)CCC(=O)NCc2ccccc2F)cc1	-8%	-10%	-7%	16%[0.501 µM]	7%	-12
Cc1ccc(CNC(=O)c2sc3nc4n(c(=O)c3c2C)CCCC4)cc1	.	?	50µM*	?	21%	.
CC(C)CN(CCCNC(=O)c1cc(-c2cccs2)nc2ccccc12)CC(C)C	.	-5%	8%	8%[59 µM]	43%	.
Cc1cc2c(s1)c1cnn(Cc3cccc(C(F)(F)F)c3F)c(=O)c1n2C	.	-28%	.	.	.	.
Cc1cccc(C(=O)NCCc2n[nH]c(=S)n2C)c1	-10%	?	-2%	11µM*	10%	-10
O=C(Nc1cccc([N+](=O)[O-])c1)c1cc2ccccc2cc1O	?	-7%[11.4 µM]	50µM*	?	36%	-19
CCN(CC)c1cc2c(cc1F)c(=O)c(S(=O)(=O)c1ccc(OC)cc1)cn2CC	.	-11%	0%	-13%[59 µM]	34%	.
Cc1ccc(NC(=O)Cn2c(=S)[nH]c3ccccc32)cc1	24µM*	-2%	0%	3.5µM*	?	-10
CCOC(=O)c1c(S(=O)(=O)N2CCCC(C(=O)Nc3ccc(OCC)cc3)C2)c(C)n(C)c1C (stereo not drawn)	.	-15%	1%	3%[59 µM]	-4%	.
Cc1ccc(-c2nc3ccc(Br)cn3c2Nc2ccc3c(c2)OCO3)o1	.	-20%	-9%	1%[59 µM]	5%	.
SMILES	PLK1 PBD inh	JMJD2A Tudor inh	BAZ2B block	G9a block	HP1b binding inh	PI5P4Ka inh
COc1ccc(CNC(=O)c2ccc(Br)o2)cc1	5%	0%	1%	20µM*	42%	-5
CCN(CC)S(=O)(=O)c1cc(NC(=O)C2=COCCO2)ccc1Cl	-6%	-26%	-2%	50µM*	-6%	-8
CCN(C(=O)c1ccncc1)c1c(N)n(Cc2ccccc2)c(=O)[nH]c1=O	-4%	-6%	-4%	?	21%	5
COCCN1C(=O)C(=O)/C(=C(/O)c2ccc(S(=O)(=O)N3CCCCC3)cc2)C1c1ccc(OC)cc1 (stereo not drawn)	-19%	-30%	-4%[57.1 µM]	71µM*	48%	1
CC(=O)NC(NC(=S)Nc1ccc(S(N)(=O)=O)cc1)C(Cl)(Cl)Cl (stereo not drawn)	-15%	-11%	-5%	45µM*	38%	1
COc1ccc2nc3oc(C(=O)N4CCN(c5cc(C)ccc5C)CC4)cc3cc2c1	.	-8%	.	-28%[59 µM]	17%	.
COc1ccc(/C=C2\C(=O)NC(=S)N2C(=O)c2ccc(C)cc2)cc1	-18%	56µM*	50µM*	?	-24%	?
Cc1ccc(S(=O)(=O)N2CC3(C)CN(S(=O)(=O)c4ccc(C)cc4)CC(C)(C2)C3=O)cc1	-5%	-1%	3%	-5%[12.7 µM]	56%	.
COc1cccc(-c2nc(NC3CC3)c3ccccc3n2)c1	.	.	.	-1%[0.501 µM]	.	.
CCOC(=O)C(=O)Cc1nc2ccccc2s1	-10%	-29%	?	50µM*	14%	3
COc1ccc(CCNC(=O)CN2C(=O)COc3ccccc32)cc1OC	.	-10%	25%	9%[59 µM]	53%	.
Cc1ccc(-n2c(-c3cnccn3)n[nH]c2=S)cc1	1%	8.9µM*	79µM*	7.9µM*	36%	2
CCCCc1nc2sc3c(=O)[nH]c(=S)[nH]c3c2c2c1CCC2	-19%	20µM*	.	.	39%	-3
O=C(NCC1CCN(C(=O)c2cccc([N+](=O)[O-])c2)CC1)c1cccc([N+](=O)[O-])c1	1%	-9%	-1%	0%	-14%	6
Cc1cc(NC(=S)N(CCN2CCCCC2)Cc2ccco2)ccc1Cl	-18%	-22%	?	40µM*	4%	-1
COc1ccc2ccccc2c1/C=N/NC(=O)c1sc(N)c(C#N)c1C	3%	-10%	5%	16%[59 µM]	31%	-76*
COc1ccccc1CNC(=O)c1oc2ccc(S(=O)(=O)N3CCCCC3)cc2c1C	.	-17%	-3%	5%[59 µM]	12%	.
O=C(c1ccco1)N1CCN(/C=C2\Nc3ccccc3C(=O)N2c2ccc(F)cc2)CC1	.	-6%	.	.	29%	.
CCc1ccc(OCC(=O)NC(NC(=S)Nc2ccccc2)C(Cl)(Cl)Cl)cc1 (stereo not drawn)	-5%	-8%	8%	-10%[59 µM]	13%	21
